From publication PMC7862700, “An all-to-all approach to the identification of sequence-specific readers for epigenetic DNA modifications on cytosine”

Tests used:
Test in all cases: DAPPL (digital affinity profiling via proximity ligation, sequencing); 10 mM Tris-HCl pH 7.5, 50 mM NaCl, 1 mM DTT, 4% glycerol, room temperature, 30 min; GST-TFs on glutathione beads, 16-mer random dsDNA library, 0.1% formaldehyde crosslink after washing; high values mean tight binding
[1] = biological target: T1, FEV (Homo sapiens, UniProt Q99581 1-238); conditions: protein: recombinant; tags: N-terminal GST; dsDNA, one strand shown
T1 sequence: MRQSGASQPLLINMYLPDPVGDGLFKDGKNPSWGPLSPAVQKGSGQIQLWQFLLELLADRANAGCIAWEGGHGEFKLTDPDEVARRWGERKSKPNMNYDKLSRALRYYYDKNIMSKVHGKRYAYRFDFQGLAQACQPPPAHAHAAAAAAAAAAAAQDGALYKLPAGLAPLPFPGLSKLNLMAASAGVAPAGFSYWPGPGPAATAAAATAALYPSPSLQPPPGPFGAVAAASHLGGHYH
Summary of the method: (§1)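 Yeast served to express human transcription factors as GST fusions, which were then captured on glutathione beads and labelled with DNA barcodes. Pooled with a tag-only sample, they were incubated with 200 nmole of a 16-mer random double-stranded DNA library for 30 min at room temperature in Tris/NaCl/DTT/glycerol buffer, washed, crosslinked with 0.1% formaldehyde, ligated by proximity, amplified by PCR and sequenced. Dividing each hexamer's read frequency for a factor by its frequency for the tag-only sample gives the binding signal.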

[2] = biological target: ETV5 (Homo sapiens, UniProt P41161 1-510); conditions: protein: recombinant; tags: N-terminal GST; dsDNA, one strand shown
ETV5, sequence (P41161 whole entry): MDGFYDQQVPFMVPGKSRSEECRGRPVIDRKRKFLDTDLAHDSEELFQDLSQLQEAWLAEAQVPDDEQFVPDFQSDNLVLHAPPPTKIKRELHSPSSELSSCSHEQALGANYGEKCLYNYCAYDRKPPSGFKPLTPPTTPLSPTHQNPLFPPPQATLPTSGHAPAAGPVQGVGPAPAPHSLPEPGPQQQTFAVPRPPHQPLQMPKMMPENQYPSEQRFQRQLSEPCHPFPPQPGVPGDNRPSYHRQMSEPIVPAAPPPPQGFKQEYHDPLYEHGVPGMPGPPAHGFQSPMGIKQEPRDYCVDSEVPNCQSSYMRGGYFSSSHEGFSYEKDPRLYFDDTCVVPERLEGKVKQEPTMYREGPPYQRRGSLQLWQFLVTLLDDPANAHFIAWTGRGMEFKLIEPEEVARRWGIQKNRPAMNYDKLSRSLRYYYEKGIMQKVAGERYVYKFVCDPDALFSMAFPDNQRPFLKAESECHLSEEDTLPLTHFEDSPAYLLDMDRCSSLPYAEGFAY
Summary of the method: as §1

[3] = biological target: HSF1 (Homo sapiens, UniProt Q00613 1-529); conditions: protein: recombinant; tags: N-terminal GST; chain copies: 3; dsDNA, one strand shown
HSF1, sequence (Q00613 whole entry): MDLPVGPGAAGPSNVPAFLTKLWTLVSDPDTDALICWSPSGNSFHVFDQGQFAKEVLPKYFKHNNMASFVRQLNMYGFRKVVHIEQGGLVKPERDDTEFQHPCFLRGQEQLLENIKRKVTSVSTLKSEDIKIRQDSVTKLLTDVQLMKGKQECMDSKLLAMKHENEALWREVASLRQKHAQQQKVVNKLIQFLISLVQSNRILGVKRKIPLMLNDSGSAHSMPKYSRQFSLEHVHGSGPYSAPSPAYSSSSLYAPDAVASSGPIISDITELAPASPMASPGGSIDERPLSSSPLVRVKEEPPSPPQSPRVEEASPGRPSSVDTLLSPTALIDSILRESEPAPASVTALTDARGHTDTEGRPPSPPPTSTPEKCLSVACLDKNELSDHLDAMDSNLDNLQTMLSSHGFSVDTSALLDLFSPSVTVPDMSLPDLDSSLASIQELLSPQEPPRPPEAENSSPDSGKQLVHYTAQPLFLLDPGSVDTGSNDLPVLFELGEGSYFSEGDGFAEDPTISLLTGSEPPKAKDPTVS
Summary of the method: as §1

[4] = biological target: T2, SPIC (Homo sapiens, UniProt Q8N5J4 1-248); conditions: protein: recombinant; tags: N-terminal GST; dsDNA, one strand shown
T2 sequence: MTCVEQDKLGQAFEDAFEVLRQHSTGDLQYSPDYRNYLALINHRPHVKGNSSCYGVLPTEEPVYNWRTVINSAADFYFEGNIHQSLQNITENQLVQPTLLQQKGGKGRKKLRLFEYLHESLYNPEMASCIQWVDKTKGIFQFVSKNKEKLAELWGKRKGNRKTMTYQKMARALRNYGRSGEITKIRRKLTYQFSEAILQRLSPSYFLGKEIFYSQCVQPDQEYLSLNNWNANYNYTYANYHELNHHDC
Summary of the method: as §1

[5] = biological target: ELF4 (Homo sapiens, UniProt Q99607 1-663); conditions: protein: recombinant; tags: N-terminal GST; dsDNA, one strand shown
ELF4, sequence (Q99607 whole entry): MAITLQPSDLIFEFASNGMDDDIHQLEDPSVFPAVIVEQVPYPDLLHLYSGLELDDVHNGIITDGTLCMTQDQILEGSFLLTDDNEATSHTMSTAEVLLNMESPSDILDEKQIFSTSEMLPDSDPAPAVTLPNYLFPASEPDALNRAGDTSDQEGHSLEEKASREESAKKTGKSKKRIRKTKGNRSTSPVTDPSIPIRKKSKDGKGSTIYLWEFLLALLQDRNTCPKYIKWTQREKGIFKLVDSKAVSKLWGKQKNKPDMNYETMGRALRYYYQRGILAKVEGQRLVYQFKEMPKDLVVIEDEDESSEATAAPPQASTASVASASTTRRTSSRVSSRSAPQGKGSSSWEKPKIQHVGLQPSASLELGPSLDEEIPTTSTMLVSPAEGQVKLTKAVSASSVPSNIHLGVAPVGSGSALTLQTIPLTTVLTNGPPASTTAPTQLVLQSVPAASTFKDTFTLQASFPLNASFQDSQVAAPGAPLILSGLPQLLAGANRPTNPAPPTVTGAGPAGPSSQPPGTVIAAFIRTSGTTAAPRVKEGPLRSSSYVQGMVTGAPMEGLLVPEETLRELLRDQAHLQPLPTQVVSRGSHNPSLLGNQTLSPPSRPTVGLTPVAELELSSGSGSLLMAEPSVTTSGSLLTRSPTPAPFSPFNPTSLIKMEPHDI
Summary of the method: as §1

[6] = biological target: T3, ELK4 (Homo sapiens, UniProt P28324-2 1-405); conditions: protein: recombinant; tags: N-terminal GST; dsDNA, one strand shown
T3 sequence: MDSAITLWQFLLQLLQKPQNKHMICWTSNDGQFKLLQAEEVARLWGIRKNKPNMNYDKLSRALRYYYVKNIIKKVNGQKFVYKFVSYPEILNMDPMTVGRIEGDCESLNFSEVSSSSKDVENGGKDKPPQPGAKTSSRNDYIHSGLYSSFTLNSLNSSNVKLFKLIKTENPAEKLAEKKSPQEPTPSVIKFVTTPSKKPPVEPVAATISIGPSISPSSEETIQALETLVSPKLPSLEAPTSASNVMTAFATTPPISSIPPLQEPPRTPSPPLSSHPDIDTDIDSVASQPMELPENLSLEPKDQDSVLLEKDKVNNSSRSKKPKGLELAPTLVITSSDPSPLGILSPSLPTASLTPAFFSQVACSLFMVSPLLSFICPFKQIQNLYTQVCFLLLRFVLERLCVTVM
Summary of the method: as §1

[7] = biological target: T4, ETV2 (Homo sapiens, UniProt O00321 1-342); conditions: protein: recombinant; tags: N-terminal GST; dsDNA, one strand shown
T4 sequence: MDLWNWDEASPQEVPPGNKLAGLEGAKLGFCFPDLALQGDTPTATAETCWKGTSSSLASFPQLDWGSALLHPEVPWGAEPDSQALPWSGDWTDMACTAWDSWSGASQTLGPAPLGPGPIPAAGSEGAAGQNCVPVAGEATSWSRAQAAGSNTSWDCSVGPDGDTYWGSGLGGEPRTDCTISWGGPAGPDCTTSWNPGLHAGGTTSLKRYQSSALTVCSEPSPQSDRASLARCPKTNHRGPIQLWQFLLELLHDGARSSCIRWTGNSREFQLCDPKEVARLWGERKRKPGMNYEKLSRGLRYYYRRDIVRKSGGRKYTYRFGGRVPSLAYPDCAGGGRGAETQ
Summary of the method: as §1

[8] = biological target: T5, ELF3 (Homo sapiens, UniProt P78545 1-371); conditions: protein: recombinant; tags: N-terminal GST; dsDNA, one strand shown
T5 sequence: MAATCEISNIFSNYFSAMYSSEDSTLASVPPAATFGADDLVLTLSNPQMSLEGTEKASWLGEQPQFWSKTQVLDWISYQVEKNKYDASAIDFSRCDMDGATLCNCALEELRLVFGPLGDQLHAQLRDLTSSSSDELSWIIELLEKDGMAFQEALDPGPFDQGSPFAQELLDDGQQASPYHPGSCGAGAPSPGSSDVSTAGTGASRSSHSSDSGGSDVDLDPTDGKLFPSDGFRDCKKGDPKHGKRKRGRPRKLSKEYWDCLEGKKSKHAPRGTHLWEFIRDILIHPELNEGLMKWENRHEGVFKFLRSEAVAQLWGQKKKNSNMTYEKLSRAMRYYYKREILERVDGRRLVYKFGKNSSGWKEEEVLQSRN
Summary of the method: as §1

[9] = biological target: CRX (Homo sapiens, UniProt O43186 1-299); conditions: protein: recombinant; tags: N-terminal GST; dsDNA, one strand shown
CRX, sequence (O43186 whole entry): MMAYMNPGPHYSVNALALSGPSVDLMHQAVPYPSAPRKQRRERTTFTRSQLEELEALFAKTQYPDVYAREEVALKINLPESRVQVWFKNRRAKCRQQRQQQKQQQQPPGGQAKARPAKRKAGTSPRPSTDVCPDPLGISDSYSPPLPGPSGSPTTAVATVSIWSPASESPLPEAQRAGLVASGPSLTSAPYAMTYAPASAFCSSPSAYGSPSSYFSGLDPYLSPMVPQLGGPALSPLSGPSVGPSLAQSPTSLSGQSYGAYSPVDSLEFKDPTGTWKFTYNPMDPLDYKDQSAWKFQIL
Summary of the method: as §1

[10] = biological target: ETV1 (Homo sapiens, UniProt P50549 1-477); conditions: protein: recombinant; tags: N-terminal GST; dsDNA, one strand shown
ETV1, sequence (P50549 whole entry): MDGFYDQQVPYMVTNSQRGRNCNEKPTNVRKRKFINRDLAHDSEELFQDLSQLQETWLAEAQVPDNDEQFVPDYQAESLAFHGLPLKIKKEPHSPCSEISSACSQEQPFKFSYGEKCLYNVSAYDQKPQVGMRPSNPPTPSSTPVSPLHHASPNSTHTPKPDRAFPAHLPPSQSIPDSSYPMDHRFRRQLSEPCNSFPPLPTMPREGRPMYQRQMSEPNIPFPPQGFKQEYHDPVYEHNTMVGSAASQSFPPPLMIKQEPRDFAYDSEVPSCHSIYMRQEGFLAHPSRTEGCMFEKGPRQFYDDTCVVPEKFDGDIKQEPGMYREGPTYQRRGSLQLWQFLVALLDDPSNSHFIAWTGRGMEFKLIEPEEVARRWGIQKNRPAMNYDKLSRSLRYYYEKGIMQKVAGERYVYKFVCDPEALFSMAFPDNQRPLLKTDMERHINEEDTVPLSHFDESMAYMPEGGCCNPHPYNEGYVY
Summary of the method: as §1

[11] = biological target: T6, ERF (Homo sapiens, UniProt P50548 1-548); conditions: protein: recombinant; tags: N-terminal GST; dsDNA, one strand shown
T6 sequence: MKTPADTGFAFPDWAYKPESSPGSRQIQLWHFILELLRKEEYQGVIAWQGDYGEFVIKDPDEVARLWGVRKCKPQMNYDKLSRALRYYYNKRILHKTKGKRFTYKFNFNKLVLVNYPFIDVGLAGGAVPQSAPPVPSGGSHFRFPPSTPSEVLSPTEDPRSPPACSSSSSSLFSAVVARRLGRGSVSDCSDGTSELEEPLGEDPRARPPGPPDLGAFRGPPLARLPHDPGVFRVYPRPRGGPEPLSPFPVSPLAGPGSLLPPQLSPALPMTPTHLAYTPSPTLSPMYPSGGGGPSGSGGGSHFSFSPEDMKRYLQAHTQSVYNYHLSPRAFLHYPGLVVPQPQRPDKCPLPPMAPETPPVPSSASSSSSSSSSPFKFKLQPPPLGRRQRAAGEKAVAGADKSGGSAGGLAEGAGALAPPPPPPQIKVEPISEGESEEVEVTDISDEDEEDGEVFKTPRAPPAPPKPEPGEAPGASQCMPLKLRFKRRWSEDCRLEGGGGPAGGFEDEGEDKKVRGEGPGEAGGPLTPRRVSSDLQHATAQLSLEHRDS
Summary of the method: as §1

[12] = biological target: T7, ETV3L (Homo sapiens, UniProt Q6ZN32 1-361); conditions: protein: recombinant; tags: N-terminal GST; dsDNA, one strand shown
T7 sequence: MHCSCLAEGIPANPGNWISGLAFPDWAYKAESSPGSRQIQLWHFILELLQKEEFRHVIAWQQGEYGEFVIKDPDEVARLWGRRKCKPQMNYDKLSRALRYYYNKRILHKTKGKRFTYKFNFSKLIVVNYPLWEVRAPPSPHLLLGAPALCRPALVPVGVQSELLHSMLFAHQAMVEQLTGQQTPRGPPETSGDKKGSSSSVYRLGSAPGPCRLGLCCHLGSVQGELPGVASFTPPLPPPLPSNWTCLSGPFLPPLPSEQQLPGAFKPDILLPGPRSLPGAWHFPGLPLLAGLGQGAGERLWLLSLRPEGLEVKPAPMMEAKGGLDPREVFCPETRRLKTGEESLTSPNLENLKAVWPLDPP
Summary of the method: as §1

[13] = biological target: T8, ETS2 (Homo sapiens, UniProt P15036 1-469); conditions: protein: recombinant; tags: N-terminal GST; dsDNA, one strand shown
T8 sequence: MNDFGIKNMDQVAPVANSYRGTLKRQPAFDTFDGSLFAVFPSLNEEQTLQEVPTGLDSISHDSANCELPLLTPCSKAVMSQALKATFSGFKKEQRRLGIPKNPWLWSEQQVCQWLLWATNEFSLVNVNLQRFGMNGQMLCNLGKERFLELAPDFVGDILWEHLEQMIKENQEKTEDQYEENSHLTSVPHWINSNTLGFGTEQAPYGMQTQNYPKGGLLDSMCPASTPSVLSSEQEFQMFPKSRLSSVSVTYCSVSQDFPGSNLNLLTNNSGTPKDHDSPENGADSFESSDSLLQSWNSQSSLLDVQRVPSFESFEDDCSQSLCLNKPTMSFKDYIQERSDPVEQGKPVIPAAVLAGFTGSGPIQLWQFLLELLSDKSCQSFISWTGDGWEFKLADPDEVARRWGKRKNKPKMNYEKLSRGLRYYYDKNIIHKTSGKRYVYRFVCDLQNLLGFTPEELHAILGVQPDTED
Summary of the method: as §1

[14] = biological target: T9, SPDEF (Homo sapiens, UniProt O95238 1-335); conditions: protein: recombinant; tags: N-terminal GST; dsDNA, one strand shown
T9 sequence: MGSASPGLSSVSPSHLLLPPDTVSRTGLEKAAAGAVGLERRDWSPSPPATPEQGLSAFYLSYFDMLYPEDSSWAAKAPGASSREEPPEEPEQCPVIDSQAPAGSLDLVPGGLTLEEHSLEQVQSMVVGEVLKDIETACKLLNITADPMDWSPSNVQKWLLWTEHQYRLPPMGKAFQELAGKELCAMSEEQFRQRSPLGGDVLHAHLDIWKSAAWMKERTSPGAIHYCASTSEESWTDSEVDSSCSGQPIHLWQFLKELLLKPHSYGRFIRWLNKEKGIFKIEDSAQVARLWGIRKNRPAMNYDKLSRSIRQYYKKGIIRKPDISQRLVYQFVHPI
Summary of the method: as §1

[15] = biological target: T10, ETV7 (Homo sapiens, UniProt Q9Y603 1-341); conditions: protein: recombinant; tags: N-terminal GST; dsDNA, one strand shown
T10 sequence: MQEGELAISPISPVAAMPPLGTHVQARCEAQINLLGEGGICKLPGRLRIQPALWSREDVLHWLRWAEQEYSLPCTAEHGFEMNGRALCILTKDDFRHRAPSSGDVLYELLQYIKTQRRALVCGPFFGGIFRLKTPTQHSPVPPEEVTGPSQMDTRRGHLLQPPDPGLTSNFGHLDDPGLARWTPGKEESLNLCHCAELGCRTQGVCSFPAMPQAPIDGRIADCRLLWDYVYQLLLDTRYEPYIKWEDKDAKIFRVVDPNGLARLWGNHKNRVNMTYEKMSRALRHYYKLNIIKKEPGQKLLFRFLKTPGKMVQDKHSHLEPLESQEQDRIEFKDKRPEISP
Summary of the method: as §1

[16] = biological target: T11, ELF5 (Homo sapiens, UniProt Q9UKW6-2 1-255); conditions: protein: recombinant; tags: N-terminal GST; dsDNA, one strand shown
T11 sequence: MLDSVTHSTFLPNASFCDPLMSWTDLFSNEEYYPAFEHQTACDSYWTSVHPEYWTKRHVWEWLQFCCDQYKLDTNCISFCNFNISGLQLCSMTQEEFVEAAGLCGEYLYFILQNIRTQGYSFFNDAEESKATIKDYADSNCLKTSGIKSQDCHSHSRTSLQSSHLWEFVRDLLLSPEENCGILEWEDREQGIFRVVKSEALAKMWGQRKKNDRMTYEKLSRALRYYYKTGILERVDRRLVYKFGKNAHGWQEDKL
Summary of the method: as §1

[17] = biological target: T12, ETV3 (Homo sapiens, UniProt P41162-2 1-143); conditions: protein: recombinant; tags: N-terminal GST; dsDNA, one strand shown
T12 sequence: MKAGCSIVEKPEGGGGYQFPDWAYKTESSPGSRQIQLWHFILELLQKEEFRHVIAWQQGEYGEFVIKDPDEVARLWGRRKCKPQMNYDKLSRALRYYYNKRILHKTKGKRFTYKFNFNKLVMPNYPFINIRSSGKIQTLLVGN
Summary of the method: as §1

[18] = biological target: ETV6 (Homo sapiens, UniProt P41212 1-452); conditions: protein: recombinant; tags: N-terminal GST; dsDNA, one strand shown
ETV6, sequence (P41212 whole entry): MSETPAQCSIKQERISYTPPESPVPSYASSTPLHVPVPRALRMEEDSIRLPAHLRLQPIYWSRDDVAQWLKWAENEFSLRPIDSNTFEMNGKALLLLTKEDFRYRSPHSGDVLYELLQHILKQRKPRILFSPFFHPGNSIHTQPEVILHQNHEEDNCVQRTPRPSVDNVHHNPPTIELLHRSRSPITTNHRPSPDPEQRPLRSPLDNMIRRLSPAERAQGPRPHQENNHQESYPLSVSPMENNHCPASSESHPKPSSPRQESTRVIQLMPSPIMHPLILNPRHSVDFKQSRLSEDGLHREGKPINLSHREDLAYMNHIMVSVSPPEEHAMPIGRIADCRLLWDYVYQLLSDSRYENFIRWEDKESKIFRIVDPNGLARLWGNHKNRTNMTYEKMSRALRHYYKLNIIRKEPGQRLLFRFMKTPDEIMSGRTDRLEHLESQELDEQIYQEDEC
Summary of the method: as §1

CTCTAT
binding signal [1]: 1.11 fold enrichment (6-mer frequency, TF over GST control) | binding signal [2]: 1.15 fold enrichment (6-mer frequency, TF over GST control) | binding signal [3]: 1.11 fold enrichment (6-mer frequency, TF over GST control) | binding signal [4]: 1.05 fold enrichment (6-mer frequency, TF over GST control) | binding signal [5]: 1.18 fold enrichment (6-mer frequency, TF over GST control) | binding signal [6]: 1.19 fold enrichment (6-mer frequency, TF over GST control) | binding signal [7]: 1.21 fold enrichment (6-mer frequency, TF over GST control) | binding signal [8]: 1.2 fold enrichment (6-mer frequency, TF over GST control) | binding signal [9]: 1.1 fold enrichment (6-mer frequency, TF over GST control) | binding signal [10]: 1.13 fold enrichment (6-mer frequency, TF over GST control) | binding signal [11]: 1.22 fold enrichment (6-mer frequency, TF over GST control) | binding signal [12]: 1.14 fold enrichment (6-mer frequency, TF over GST control) | binding signal [13]: 1.16 fold enrichment (6-mer frequency, TF over GST control) | binding signal [14]: 1.16 fold enrichment (6-mer frequency, TF over GST control) | binding signal [15]: 1.18 fold enrichment (6-mer frequency, TF over GST control) | binding signal [16]: 1.14 fold enrichment (6-mer frequency, TF over GST control) | binding signal [17]: 1.08 fold enrichment (6-mer frequency, TF over GST control) | binding signal [18]: 1.06 fold enrichment (6-mer frequency, TF over GST control)
